Measurements published in PubChem BioAssay AID1159580 (chemical genetic matrix, 2015).
About 2,000 (36%) of roughly 5,500 compounds were called active. Roughly 18% stayed inconclusive and do not appear here. This is one part of the list. A number with no mark means an inactive call. Rule as the data show it: active = normalized growth mostly below about 0.91 (no sharp cut-off); inconclusive = no clear call, values can overlap the other calls; inactive = mostly above about 0.92.

Assay: chemical genetic growth profiling, strain panel (AID 1159580);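 also: tested at 20 µM; growth read once vehicle control cultures reached saturation at 30 °C; 1 = growth at the plate median or of vehicle wells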
Settings: S. cerevisiae deletion strains, growth OD

In the case of CC(=O)c1c(O)c(C)c(O)c(Cc2c(O)c3c(c(C(=O)/C=C/c4ccccc4)c2O)OC(C)(C)C=C3)c1O, the normalized growth (locus YAL013W, strain DEP1, stronger effect = lower value) is reported as 0.909, the normalized growth (locus YAL040C, strain CLN3, stronger effect = lower value) is reported as 1 and the normalized growth (locus YCL061C, strain MRC1 (second series), stronger effect = lower value) is reported as 0.917 (active). The normalized growth (locus YDR150W, strain NUM1, stronger effect = lower value) was 0.883 (active), the normalized growth (locus YDR363W, strain ESC2, stronger effect = lower value) was 0.999 and the normalized growth (locus YER002W, strain NOP16, stronger effect = lower value) was 1.06. The normalized growth (locus YGR078C, strain PAC10, stronger effect = lower value) was 0.989, the normalized growth (locus YGR229C, strain SMI1, stronger effect = lower value) was 0.876 and the normalized growth (locus YJR075W, strain HOC1, stronger effect = lower value) was 0.877 (active). The normalized growth (locus YMR307W, strain GAS1, stronger effect = lower value) was 0.877 (active), the normalized growth (locus YNL153C, strain GIM3, stronger effect = lower value) was 0.857 and the normalized growth (locus YNL175C, strain NOP13, stronger effect = lower value) was 1.06. For the same molecule, the normalized growth (locus YNL197C, strain WHI3, stronger effect = lower value) was 1.01, the normalized growth (locus YNL224C, strain SQS1, stronger effect = lower value) was 1.01 and the normalized growth (locus YOR083W, strain WHI5 (second series), stronger effect = lower value) was 0.898. For the same molecule, the normalized growth (locus YPL055C, strain LGE1, stronger effect = lower value) was 0.881 (active) and the normalized growth (locus YPL241C, strain CIN2, stronger effect = lower value) was 0.902 (active).
